MEKK2mut PB1 HTS: signal of MEK5 binding to mutant human MEKK2 PB1 domain; percent response, % at 10 µM; bead flow cytometry, Alexa488-MEK5 binding to MEKK2 mutant; actives 0.35% (n = 290,000); in the data active means percent response above about 24%, passing the limit was not always enough
MEKK2wt PB1 HTS: raises or lowers MEK5 binding to wildtype human MEKK2 PB1 domain. AID 1531. bead flow cytometry, Alexa488-MEK5 binding to MEKK2 WT; actives lie on both sides. binding response (% of control), % at 10 µM. Q9Y2U5. actives 1.1% (n = 290,000); in the data active means binding response below about 67% or above about 130%
MEKK3 PB1 HTS: modulators (inhibitors or enhancers) of MEK5 binding to human MEKK3 PB1 domain; bead-based flow cytometry, Alexa488-MEK5 binding to MEKK3; actives lie on both sides; 0 = blocked by unlabeled MEK5, 100 = vehicle; actives 1.4% (n = 290,000); AID 1529; Q99759; binding response (% of control), % at 10 µM;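 active means binding response more than 3 SD above or below the average of its plate-row segment, actives on both sides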;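 further: Alexa488 bead fluorescence after subtracting the streptavidin-only scavenger bead signal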
Target sequence (Q99759 whole entry, looked up, the tested form may be a part): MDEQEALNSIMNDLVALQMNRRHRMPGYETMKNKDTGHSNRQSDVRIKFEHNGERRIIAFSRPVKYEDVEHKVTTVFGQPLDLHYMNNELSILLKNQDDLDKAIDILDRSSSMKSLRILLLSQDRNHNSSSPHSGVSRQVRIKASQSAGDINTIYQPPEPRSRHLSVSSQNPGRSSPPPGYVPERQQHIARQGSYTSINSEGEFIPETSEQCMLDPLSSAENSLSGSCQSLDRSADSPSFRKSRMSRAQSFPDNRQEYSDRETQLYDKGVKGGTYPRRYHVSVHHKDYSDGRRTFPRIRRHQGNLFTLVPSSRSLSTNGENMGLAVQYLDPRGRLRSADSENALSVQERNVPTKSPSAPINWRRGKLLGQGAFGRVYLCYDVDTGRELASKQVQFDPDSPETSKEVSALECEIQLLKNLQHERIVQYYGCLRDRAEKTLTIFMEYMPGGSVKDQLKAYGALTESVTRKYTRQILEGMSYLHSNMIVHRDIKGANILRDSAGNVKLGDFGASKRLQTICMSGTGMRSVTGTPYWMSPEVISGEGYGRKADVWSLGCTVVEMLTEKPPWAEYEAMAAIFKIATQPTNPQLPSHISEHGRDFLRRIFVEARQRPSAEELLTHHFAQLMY
GRK2 inh: human GRK2 inhibition via aptamer displacement. bead flow cytometry, FAM-aptamer displacement from GRK2. inhibition of aptamer binding, % at 10 µM. actives 0.59% (n = 330,000). AID 488847;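 active means inhibition of aptamer binding above 40%, roughly 3 SD of noise, on plates passing a quality check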;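 further: median bead fluorescence of bound FAM aptamer so fluorescent compounds give negative values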
MEKK2wt confirm: raises or lowers MEK5 binding to wildtype human MEKK2, retest; shares compounds with MEKK3 PB1 HTS; bead flow cytometry, Alexa488-MEK5 binding to MEKK2 WT; actives lie on both sides; binding response (% of control), % at 10 µM; actives 2.4% (n = 5,900); AID 1892; in the data active means binding response below about 16% or above about 210%; inactive means in between
MEKK2mut confirm: signal of MEK5 binding to mutant human MEKK2, retest; shares compounds with MEKK3 PB1 HTS; bead flow cytometry, Alexa488-MEK5 binding to MEKK2 mutant; percent response, % at 10 µM; actives 2% (n = 5,900); in the data active means percent response mostly above about 71%, no sharp cut-off; inactive means mostly below about 38%;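 further: higher means compound restores mutant binding toward wildtype level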
MEKK3-MEK5 inh: MEKK3-MEK5 PB1 inhibition, single concentration confirmation; AID 1894; binding response (% of control), % at 10 µM; shares compounds with MEKK3 PB1 HTS; bead flow cytometry, Alexa488-MEK5 binding to MEKK3; hits give low values; actives 1.8% (n = 5,900);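 active means binding response below 72% of control, or above a set upper limit, though filed actives all read lower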;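 further: 100% = DMSO only wells and 0% = binding blocked by excess unlabeled MEK5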
The depositor's hits bear a star; / = no result shown; [ ] = remark or other dose. The list is not random: actives were taken first. Their share in the collection is about 2.5%.

SMILES | MEKK2mut PB1 HTS | MEKK2wt PB1 HTS | MEKK3 PB1 HTS | GRK2 inh | MEKK2wt confirm | MEKK2mut confirm | MEKK3-MEK5 inh
CC(C)C(NC(=O)C1CCCCC1)C(=O)Nc1ccccn1 (stereo not drawn) | 25.0* | 106.0 | 101.0 | 0.0 | 90.0 | -4.0 | 99.0
CCN1C(=O)c2cccc3c(S(=O)(=O)NCCCN4CCOCC4)ccc1c23 | 6.0 | 124.0 | 125.0* | 0.0 | 105.0 | 5.0 | 106.0
CCCCNC(=O)C1CCN(c2nc(OC)nc(OC)n2)CC1 | 9.0 | 96.0 | 124.0* | 0.0 | 103.0 | 1.0 | 102.0
CCN(Cc1ccccc1)S(=O)(=O)c1ccc(C(=O)N(CCCN(C)C)c2nc3ccc(F)cc3s2)cc1 | 38.0* | 210.0* | 104.0 | 0.0 | 208.0* | 64.0 | 108.0
N=c1oc2ccccc2cc1-c1nc(-c2ccc(Cl)cc2)cs1 | -2.0 | 97.0 | 128.0* | 0.0 | 91.0 | -9.0 | 98.0
O=C(O)CNC(=S)N(Cc1ccccc1Cl)C1CCCCC1 | -14.0 | 63.0 | 48.0*[inhibitor] | 0.0 | 87.0 | -11.0 | 85.0
Cc1nc2c3ccccc3n(Cc3ccccc3F)c2s1 | -2.0 | 95.0 | 100.0 | 0.0 | / | / | /
COc1ccc(NC(=O)C2CCCN(CCCc3ccccc3)C2)cc1OCC(C)C (stereo not drawn) | 19.0 | 139.0* | 110.0 | 0.0 | 109.0 | 3.0 | 98.0
O=C(O)C1=CC[C@@H](c2ccc(Cl)cc2)N(S(=O)(=O)c2ccc(Cl)cc2)[C@H]1c1ccc(F)cc1 | / | / | / | 0.0 | / | / | /
COC(=O)CCC(=O)OC1(C)C(=O)C2=CN(CC(C)C)C(c3ccc(OC)cc3)=CC2=C(Br)C1=O (stereo not drawn) | 1.0 | -7.0*[inhibitor] | 88.0 | 14.0 | 83.0 | -12.0 | 71.0*
O=C1C2CC=C(Cl)CC2C(=O)N1CCCCCCN1C(=O)C2CC=C(Cl)CC2C1=O (stereo not drawn) | 8.0 | 106.0 | 111.0 | 0.0 | / | / | /
N#C/C(=C/c1cn(-c2ccccc2)nc1-c1cccc(S(=O)(=O)N2CCCC2)c1)C(=O)NCc1ccco1 | -2.0 | 95.0 | 95.0 | 0.0 | / | / | /
COc1cccc(/C=N/NC(=O)CSc2ccccc2C)c1O | 0.0 | 102.0 | 93.0 | 0.0 | / | / | /
COc1cc(NS(=O)(=O)c2ccc(NC(=S)NC(=O)c3cccs3)cc2)nc(OC)n1 | 0.0 | 111.0 | 109.0 | 0.0 | / | / | /
COc1ccc(Cl)cc1S(=O)(=O)N1CCN=C1Cc1ccccc1 | 1.0 | 104.0 | 100.0 | 0.0 | / | / | /
CC1(C)CC(O)(CNCc2ccc3c(c2)OCO3)CCO1 (stereo not drawn) | -14.0 | 3.0*[inhibitor] | 2.0*[inhibitor] | 0.0 | 94.0 | -7.0 | 94.0
N/C(Cc1cccc2ccccc12)=N\OC(=O)Cc1cccs1 | 0.0 | 100.0 | 144.0* | 2.0 | 98.0 | 0.0 | 102.0
Cc1nc2nc(SCC(=O)NCCCN3CCCCC3)nn2c(C)c1Cc1ccccc1 | 2.0 | 102.0 | 101.0 | 0.0 | / | / | /
CCOC(=O)c1sc(NC(=O)COC(=O)C(CCSC)NC(C)=O)nc1C (stereo not drawn) | -2.0 | 78.0 | 61.0*[inhibitor] | 2.0 | 98.0 | -9.0 | 93.0
COc1ccc(NC(=O)COC(=O)CC2CCCC2)cc1Cl | / | / | / | 4.0 | / | / | /
CC(C)(C)NC(=O)NC(=O)COC(=O)CNS(=O)(=O)c1ccc(Br)cc1Cl | -12.0 | 93.0 | 101.0 | 1.0 | / | / | /
Cc1ccc(NC(=O)CC(=O)NCCN2CCOCC2)cc1 | 2.0 | 101.0 | 101.0 | 0.0 | / | / | /
COC(=O)/C=C1\S/C(=N/N=C/c2ccccc2)NC1=O | 1.0 | 107.0 | 139.0* | 1.0 | 94.0 | -5.0 | 97.0
COC(=O)c1ccc(/C=C2\SC(=S)N(CCCC(=O)NCCCN3CCOCC3)C2=O)cc1 | 6.0 | 114.0 | 104.0 | 0.0 | / | / | /
CCN(CC)CCn1c(NCc2ccco2)nc2ccccc21 | -1.0 | 101.0 | 85.0 | 1.0 | / | / | /
COc1ccc(S(=O)(=O)N2CCC(C(=O)N3CCCCC3)CC2)cc1OC | 6.0 | 121.0 | 130.0* | 0.0 | 98.0 | 9.0 | 102.0
